From PubChem BioAssay
Compounds with a hit are over-represented: about 3.6% of the library has one in this group of screens.
Pf apPOL inh: Pf-apPOL DNA polymerase inhibition. 0.25% of 210,000 active. Recombinant Pf-apPOL, molecular beacon fluorescence, 1.5 h. inhibition, % at 10 µM. AID 1794808
mHTT-CaM PPI inh: inhibitors of human mutant huntingtin-calmodulin interaction. P42858. AlphaScreen His-mHTT/GST-CaM binding, luminescence. inhibition, % at 15 µM. 3.6% of 190,000 active. AID 1671202
Hits are given with their value; 0 = inactive; - = no result given. Rule as the data show it: active = inhibition above about 50%; inactive = the rest.

SMILES	Pf apPOL inh	mHTT-CaM PPI inh
Cc1ccc(C=C2Oc3cc(OCC(=O)OC(C)(C)C)ccc3C2=O)o1	0	0
CCOC(=O)N1CCN(c2cnc3cc(S(=O)(=O)N4CCCCC4)ccc3n2)CC1	0	0
Cc1cc(NC(=O)c2nc3ccccc3s2)n(C(C)C)n1	0	0
Cc1ccc(-c2[nH]c3ccccc3c2C)cc1[N+](=O)[O-]	0	64
O=C(Cn1ccc2ccc(N3CCCCCC3)nc21)NC1CCCCC1	0	50
Cc1cc(NS(=O)(=O)c2ccc(NC(=O)C3CC3)cc2)nc(C)n1	0	0
CCOc1ccccc1C(=O)Nc1cc(C)ccn1	0	0
O=C(Nc1ccccc1I)c1ccc(OCc2ccccc2)cc1	0	0
Cc1ccc(Cc2c(C)nc3c(C(=O)NC4CCCC4)c[nH]n3c2=O)cc1	0	75
Cc1ccsc1C1C2=C(CCCC2=O)Nc2ncnn21 (centres undefined)	0	0
COc1ccc(Br)cc1/C=C1/N=C(c2cccc(C)c2)OC1=O	0	0
Cn1nc(C(=O)NCc2ccccc2)c2c1CCN(C(=O)CC1CCCC1)C2	0	71
Nc1ccc(-c2nc3c(Cl)cc(N)cc3[nH]2)cc1	0	0
Cc1csc(NC(=O)c2cnc3scc(C)n3c2=O)n1	0	0
Cn1cc(CCN2CCN(S(=O)(=O)c3ccccc3F)CC2)c2cccnc21	0	0
OCCN1CCN(CC(O)COC2CCCC2)CC1 (centres undefined)	0	0
CCCC(=O)N1CCN(c2cc(Oc3cccc(F)c3)ncn2)CC1C (centres undefined)	0	0
CCN1c2cc(C)ccc2-n2cccc2C12CCN(C(=O)NC1CCCC1)CC2	0	71.7
COc1ccc2[nH]cc(CCN3CC(C(=O)Nc4ccc(F)c(Cl)c4)CC3=O)c2c1 (centres undefined)	0	55
CCOC(=O)c1ccc(NS(=O)(=O)c2ccc3[nH]c4c(c3c2)CCCC4)cc1	0	87
CC(C)CC(=O)Nc1cccc(NC(=O)c2cccs2)c1	0	0
Brc1ccc2[nH]c3c(c2c1)CCCCC3	-	53
COc1ccccc1NCC(O)CC1C(C)=C(C)c2ccccc21 (centres undefined)	0	63
CSc1nnc2c(n1)OC(c1ccc(Cl)cc1)N(C(C)=O)c1ccccc1-2 (centres undefined)	0	54
CCC(CO)NCC(O)Cn1c(C)c(C)c2ccccc21 (centres undefined)	0	0
SMILES	Pf apPOL inh	mHTT-CaM PPI inh
CC1=NN(c2ccccc2)C(=O)/C1=C/c1ccc(Cl)cc1	0	53.0
O=C(NN1CCOCC1)c1cccc(Br)c1	0	0
Cc1[nH]n(-c2ccccc2)c(=O)c1C=Nc1c(C)[nH]n(-c2ccccc2)c1=O	0	0
COc1cc(OC)c(C2N(c3ccc(Cl)c(Cl)c3)C(=O)C3CCCN32)cc1OC (centres undefined)	0	98
COc1ccc(CNc2ccc(F)c(Cl)c2)c(OC)c1OC	0	54.1
O=C1c2ccccc2C(=O)c2c1oc1c3c(ccc21)OCN(CCCn1ccnc1)C3	0	100.0
Cc1ccc(NC(=O)CCS(=O)(=O)c2ccc(Br)cc2)nc1	0	0
O=C(NCc1ccc2c(c1)OCO2)c1ccc2nc(-c3ccccn3)c(-c3ccccn3)nc2c1	61	0
Cc1ccc(-c2[nH]ncc2CN2CCCC2c2cc(C)on2)cc1 (centres undefined)	0	0
O=C1NC(=Nc2ccccc2Cl)S/C1=C/c1cccc(C(=O)O)c1	0	0
O=C(NN1CCOCC1)c1ccc(Br)cc1	56	0
CC1=NN(C(=O)c2ccccc2F)C(O)(c2ccc(Cl)cc2)C1 (centres undefined)	0	0
CCc1n[nH]c(CC)c1NC(=O)c1cccc(OC)c1	0	0
CC(C)(C)C(=O)C=C1C(=O)Nc2ccc(Br)cc21	0	-
COc1ccc(C(=O)N2CCc3cn(C)c4cccc(c34)C2)c(C)c1	0	0
N#C/C(=C\c1cc2c(cc1Br)OCO2)c1nc2ccccc2[nH]1	0	0
COCCN(CCOC)S(=O)(=O)c1ccc(C(=O)Nc2nnc(C)o2)cc1	0	0
CC(C)(Oc1ccc(Cl)cc1)C(=O)NCCSc1c[nH]c2ccccc12	0	99
O=C(/C=C/c1ccco1)c1cccs1	0	79
O=S(=O)(c1ccccc1)c1nc(C(c2ccccc2)c2ccccc2)oc1N1CCOCC1	0	0
O=C(CN1C(=O)C(c2ccccc2)=NC12CCCC2)Nc1cccc(Cl)c1	0	74
CCc1ccc(NC(=O)CSc2nc3c(c(=O)n2-c2ccc(Cl)cc2)SCC3)cc1	99.4	0
Cc1cc(C(=O)NCc2ccc(F)cc2F)nc2cc(-c3cccs3)nn12	0	0
O=C(Cc1csc(NC(=O)c2ccc3c(c2)OCO3)n1)NCCc1c[nH]c2ccccc12	0	56
Cn1cc(-c2nc(C(=O)NCc3cccc(F)c3)cs2)c2cccnc21	0	91
CCCCCNC(=O)CSc1ccc(C(=O)Nc2ccccc2C(F)(F)F)cc1[N+](=O)[O-]	0	0
Cc1ccc(O)c(-c2cc(-c3ccccc3)n[nH]2)c1	0	74.3
COc1ccccc1NC(=O)NC1CCCC(OC(=O)Nc2ccc(F)cc2)C1 (centres undefined)	0	0
Cc1cccc(C(=O)N2CCC(c3nc(C(=O)N4CCCCC4)c(C)o3)CC2)c1	0	0
